Test results: PubChem BioAssay (EPA / NIEHS)
Results filed as inconclusive are left out. Activity calls are given as the source filed them. The calls were made as follows: active = hit-call score of the fitted dose curve at least 0.9, where 1 is the maximum; inconclusive = response in the unintended direction; inactive = score below 0.9.

target: human RAR-related Orphan Receptor beta (RORb), RORB (gene 6096) (UniProt Q92753); test: ATG_RORb_TRANS: Attagene TRANS-FACTORIAL HepG2 Assay for human RAR-related Orphan Receptor beta (RORb) (AID 2283010)
Sequence (Q92753 whole entry, looked up): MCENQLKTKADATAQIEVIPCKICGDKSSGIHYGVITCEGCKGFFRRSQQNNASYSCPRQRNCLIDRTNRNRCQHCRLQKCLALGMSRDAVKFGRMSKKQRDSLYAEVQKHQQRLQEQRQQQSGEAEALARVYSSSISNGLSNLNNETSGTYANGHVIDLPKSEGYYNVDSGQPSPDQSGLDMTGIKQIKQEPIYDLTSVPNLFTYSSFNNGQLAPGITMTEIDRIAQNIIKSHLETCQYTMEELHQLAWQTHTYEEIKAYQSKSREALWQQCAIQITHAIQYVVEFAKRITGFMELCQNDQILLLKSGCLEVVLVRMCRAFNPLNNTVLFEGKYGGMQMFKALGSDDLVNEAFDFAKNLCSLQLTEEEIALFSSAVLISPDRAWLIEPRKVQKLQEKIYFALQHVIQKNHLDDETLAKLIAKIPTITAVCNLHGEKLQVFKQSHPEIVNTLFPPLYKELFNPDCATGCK
Experimental: ATG_TRANS is a cell-based, multiplexed-readout assay that uses HepG2, a human liver cell line, with measurements taken at 24 hours after chemical dosing in a 24-well plate.ATG_RORb_TRANS is one of 30 assay component(s) measured or calculated from the ATG_TRANS assay. It is designed to make measurements of mRNA induction, a form of inducible reporter, as detected with fluorescence intensity signals by Reverse transcription polymerase chain reaction (RT-PCR) and Capillary electrophoresis technology.Data from the assay component ATG_RORb_TRANS was analyzed into 1 assay endpoint. This assay endpoint, ATG_RORb_TRANS, was analyzed in the positive analysis fitting direction relative to DMSO as the negative control and baseline of activity. Using a type of inducible reporter, measures of mRNA for gain-of-signal activity can be used to understand the reporter gene at the transcription factor-level as they relate to the gene RORB. Furthermore, this assay endpoint can be referred to as a primary readout, because this assay has produced multiple assay endpoints where this one serves a reporter gene function. To generalize the intended target to other relatable targets, this assay endpoint is annotated to the nuclear receptor intended target family, where the subfamily is orphan.
Human liver HepG2 cells are transiently transfected with multiple reporter transcription units (MRTUs) in 6-well plates using FuGene 6 reagent (Roche; 3 ml FuGene/1 mg DNA). The MRTU constructs are regulated by a cis-regulating element (promoter). […] A major difference between the CIS and TRANS system is that in CIS activities of endogenous TFs are measured, whereas the TRANS assay evaluates changes in activities of exogenous, chimeric NR-Gal4 proteins. […] At the end of 24 hour incubation, total RNA was isolated using TriZol reagent (Invitrogen). The isolated RNA is then reverse-transcribed using oligo(dT) primer and Mo-MLV reverse transcriptase (Invitrogen) with DNAse I (Ambion) treatment for 30 min. The one-tenth of the produced cDNA was amplified by PCR using Taq DNA polymerase (Invitrogen) and two reporter sequence-specific primers. The PCR products were fluorescently labeled by primer extension with 6-arboxyfluorescein (6-FAM) 5'-labeled reporter sequence-specific primer (2 min at 95 C, 20 s at 68 C and 10 min at 72 C) and these products were digested with 5U of HpaI (New England Biolabs) for 2h at 37 C. The fragments were purified using Qiaquick PCR columns (Qiagen), analyzed on an ABI 3130xL genetic analyzer (Applied Biosystems) with peak positions identified by using a set of X-rhodamine (ROX)-labeled MapMarker1000 molecular weight standards (BioVentures). The raw capillary electrophoresis data was processed using Attagraph software (Attagene).

Row | Compound | outcome
1 | CCC(C)(C)C(=O)OC1=C(c2ccc(Cl)cc2Cl)C(=O)OC12CCCCC2 | inactive
2 | O=[N+]([O-])c1c(Cl)c(Cl)c(Cl)c(Cl)c1Cl | inactive
3 | ClC1C(Cl)C(Cl)C(Cl)C(Cl)C1Cl (stereo not given) | inactive
4 | CNC(=O)Oc1cccc(N=CN(C)C)c1 | inactive
5 | CC(C)OC(=O)Nc1cccc(Cl)c1 | inactive
6 | CC(C)(C)C(O)C(Oc1ccc(Cl)cc1)n1cncn1 (stereo not given) | inactive
7 | O=C(O)C(F)(F)C(F)(F)C(F)(F)C(F)(F)C(F)(F)C(F)(F)C(F)(F)F | inactive
8 | O=C(O)COc1ccc(Cl)cc1Cl | inactive
9 | CN1CSC(=S)N(C)C1 | inactive
10 | Cc1cc(C)nc(NC(=O)NS(=O)(=O)c2ccccc2C(=O)OC2COC2)n1 | inactive
11 | CCC(C)Nc1c([N+](=O)[O-])cc(C(C)(C)C)cc1[N+](=O)[O-] (stereo not given) | inactive
13 | O=C(O)CCCOc1ccc(Cl)cc1Cl | inactive
14 | CNC(=O)/C=C(\C)OP(=O)(OC)OC | inactive
15 | CNC(=O)CSP(=S)(OC)OC | inactive
16 | O=C1c2ccccc2C(=O)N1SC(Cl)(Cl)Cl | inactive
17 | COC(=O)c1ccccc1CS(=O)(=O)NC(=O)Nc1nc(OC)cc(OC)n1 | inactive
18 | OCCOc1ccccc1 | inactive
19 | CCS(=O)(=O)c1cccnc1S(=O)(=O)NC(=O)Nc1nc(OC)cc(OC)n1 | inactive
20 | Oc1ccc(Cl)cc1Cc1ccccc1 | inactive
21 | N#Cc1c(Cl)c(Cl)c(Cl)c(C#N)c1Cl | inactive
22 | COP(=S)(OC)Oc1ccc(SC)c(C)c1 | inactive
23 | CCc1ccc(C(=O)NN(C(=O)c2cc(C)cc(C)c2)C(C)(C)C)cc1 | inactive
25 | CCC(C)(NC(=O)c1cc(Cl)c(C)c(Cl)c1)C(=O)CCl (stereo not given) | inactive
